Reference: article PMC10812921, “Transcriptional Coactivator BOB1 (OBF1, OCA-B) Modulates the Specificity of DNA Recognition by the POU-Domain Factors OCT1 and OCT2 in a Monomeric Configuration”

biological target: POU1 (OCT1 POU domain);BOB1 (OBF1, OCA-B) (human;human, UniProt P14859;Q16633 260-458;1-256, |); test: EMSA-SELEX-seq; with BOB1 (ternary complex band); 20 mM Tris-HCl pH 7.6, 140 mM NaCl, 10% glycerol, 0.5 mM EDTA, 0.05% Triton X-100, 0.1 mg/mL BSA, 0.1 mg/mL poly(dI-dC), 5 mM DTT, room temperature, 20 min; high values mean tight binding; conditions: protein: recombinant;recombinant; copies: 1;1; dsDNA, one strand shown
Outline: (§1)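 After expression in E. coli BL21, tagged POU-domain proteins were purified under denaturing conditions and then renatured. Each binding reaction held 30 ng protein and 300 ng of a PCR-amplified double-stranded random 35-nt library in 20 μL Tris–HCl pH 7.6 binding buffer, with or without 28 ng coactivator protein, for 20 min at RT. Bands holding complexes were cut from native 6% PAGE, eluted and PCR-amplified across four rounds, and the output was Illumina-sequenced. The value given for binding preference is the share, in percent, of sequenced 8-mers fitting a motif pattern.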

| Sequence | binding signal |
| --- | --- |
| AAGCCAAC | 0.0109 % of ANNNNAAN 8-mers |
| AGTAGAAA | 0.0464 % of ANNNNAAN 8-mers |
| ATCCAAAG | 0.0566 % of ANNNNAAN 8-mers |
| ACTGGAAG | 0.0211 % of ANNNNAAN 8-mers |
| AGTCAAAC | 0.122 % of ANNNNAAN 8-mers |
| ACGATAAC | 0.0191 % of ANNNNAAN 8-mers |
| ATTCGAAC | 0.0324 % of ANNNNAAN 8-mers |
| AGCGTAAA | 0.0347 % of ANNNNAAN 8-mers |
| ATTACAAG | 0.048 % of ANNNNAAN 8-mers |
| ACCCTAAA | 0.0137 % of ANNNNAAN 8-mers |
| ACCACAAT | 0.0199 % of ANNNNAAN 8-mers |
| ATTTTAAT | 0.258 % of ANNNNAAN 8-mers |
| ATCCCAAC | 0.0172 % of ANNNNAAN 8-mers |
| AGCACAAT | 0.0258 % of ANNNNAAN 8-mers |
| AGAAAAAA | 0.0812 % of ANNNNAAN 8-mers |
| AAAGGAAT | 0.0901 % of ANNNNAAN 8-mers |
| ATCATAAC | 0.023 % of ANNNNAAN 8-mers |
| ATTATAAC | 0.0581 % of ANNNNAAN 8-mers |
| AAAGCAAG | 0.0457 % of ANNNNAAN 8-mers |
| ACAACAAG | 0.0187 % of ANNNNAAN 8-mers |

| Sequence | binding signal |
| --- | --- |
| AGCAAAAC | 0.0792 % of ANNNNAAN 8-mers |
| ATCAAAAT | 0.106 % of ANNNNAAN 8-mers |
| AGCGTAAT | 0.0382 % of ANNNNAAN 8-mers |
| AGTCTAAT | 0.0761 % of ANNNNAAN 8-mers |
| AGCGAAAT | 0.0492 % of ANNNNAAN 8-mers |
| AGCGAAAC | 0.0137 % of ANNNNAAN 8-mers |
| ACTAAAAC | 0.023 % of ANNNNAAN 8-mers |
| AGATCAAT | 0.0355 % of ANNNNAAN 8-mers |
| ATTGAAAT | 0.189 % of ANNNNAAN 8-mers |
| AGTTAAAT | 0.217 % of ANNNNAAN 8-mers |
| AAAGGAAG | 0.0675 % of ANNNNAAN 8-mers |
| ACACAAAA | 0.0644 % of ANNNNAAN 8-mers |
| ACGTGAAG | 0.0258 % of ANNNNAAN 8-mers |
| AATCCAAC | 0.016 % of ANNNNAAN 8-mers |
| AAGCCAAA | 0.0464 % of ANNNNAAN 8-mers |
| ATAGCAAC | 0.0207 % of ANNNNAAN 8-mers |
| ACTAGAAT | 0.0589 % of ANNNNAAN 8-mers |
| AACTTAAG | 0.0363 % of ANNNNAAN 8-mers |
| ATATAAAG | 0.0597 % of ANNNNAAN 8-mers |
| AATAAAAT | 0.185 % of ANNNNAAN 8-mers |

biological target: T1, POU2 (OCT2 POU domain);BOB1 (OBF1, OCA-B) (human;human, UniProt P09086;Q16633 175-386;1-256, |); test: as above; conditions: protein: recombinant;recombinant; copies: 1;1; dsDNA, one strand shown
T1 sequence 1: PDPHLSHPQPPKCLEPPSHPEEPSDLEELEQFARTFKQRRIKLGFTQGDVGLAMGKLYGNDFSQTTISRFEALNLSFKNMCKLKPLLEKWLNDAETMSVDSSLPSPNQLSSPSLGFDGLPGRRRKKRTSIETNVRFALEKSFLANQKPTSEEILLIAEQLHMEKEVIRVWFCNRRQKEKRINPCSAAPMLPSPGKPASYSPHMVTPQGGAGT
T1 sequence 2: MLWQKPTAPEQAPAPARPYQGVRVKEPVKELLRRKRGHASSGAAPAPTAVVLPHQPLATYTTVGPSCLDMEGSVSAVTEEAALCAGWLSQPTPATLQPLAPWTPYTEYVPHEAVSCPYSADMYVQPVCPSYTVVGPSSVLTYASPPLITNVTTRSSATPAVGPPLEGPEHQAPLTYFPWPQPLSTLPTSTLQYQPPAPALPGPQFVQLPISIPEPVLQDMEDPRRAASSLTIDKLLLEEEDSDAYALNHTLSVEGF
Outline: as §1

| Sequence | binding signal |
| --- | --- |
| AAGCCAAC | 0.0107 % of ANNNNAAN 8-mers |
| AGTAGAAA | 0.052 % of ANNNNAAN 8-mers |
| ATCCAAAG | 0.0446 % of ANNNNAAN 8-mers |
| ACTGGAAG | 0.0314 % of ANNNNAAN 8-mers |
| AGTCAAAC | 0.0545 % of ANNNNAAN 8-mers |
| ACGATAAC | 0.0264 % of ANNNNAAN 8-mers |
| ATTCGAAC | 0.0396 % of ANNNNAAN 8-mers |
| AGCGTAAA | 0.0396 % of ANNNNAAN 8-mers |
| ATTACAAG | 0.0413 % of ANNNNAAN 8-mers |
| ACCCTAAA | 0.0107 % of ANNNNAAN 8-mers |
| ACCACAAT | 0.0215 % of ANNNNAAN 8-mers |
| ATTTTAAT | 0.221 % of ANNNNAAN 8-mers |
| ATCCCAAC | 0.014 % of ANNNNAAN 8-mers |
| AGCACAAT | 0.0264 % of ANNNNAAN 8-mers |
| AGAAAAAA | 0.0561 % of ANNNNAAN 8-mers |
| AAAGGAAT | 0.0925 % of ANNNNAAN 8-mers |
| ATCATAAC | 0.0322 % of ANNNNAAN 8-mers |
| ATTATAAC | 0.057 % of ANNNNAAN 8-mers |
| AAAGCAAG | 0.0421 % of ANNNNAAN 8-mers |
| ACAACAAG | 0.014 % of ANNNNAAN 8-mers |

| Sequence | binding signal |
| --- | --- |
| AGCAAAAC | 0.0446 % of ANNNNAAN 8-mers |
| ATCAAAAT | 0.0743 % of ANNNNAAN 8-mers |
| AGCGTAAT | 0.0611 % of ANNNNAAN 8-mers |
| AGTCTAAT | 0.0958 % of ANNNNAAN 8-mers |
| AGCGAAAT | 0.0619 % of ANNNNAAN 8-mers |
| AGCGAAAC | 0.0198 % of ANNNNAAN 8-mers |
| ACTAAAAC | 0.0297 % of ANNNNAAN 8-mers |
| AGATCAAT | 0.0578 % of ANNNNAAN 8-mers |
| ATTGAAAT | 0.137 % of ANNNNAAN 8-mers |
| AGTTAAAT | 0.127 % of ANNNNAAN 8-mers |
| AAAGGAAG | 0.0702 % of ANNNNAAN 8-mers |
| ACACAAAA | 0.0363 % of ANNNNAAN 8-mers |
| ACGTGAAG | 0.0305 % of ANNNNAAN 8-mers |
| AATCCAAC | 0.0223 % of ANNNNAAN 8-mers |
| AAGCCAAA | 0.0256 % of ANNNNAAN 8-mers |
| ATAGCAAC | 0.0405 % of ANNNNAAN 8-mers |
| ACTAGAAT | 0.0438 % of ANNNNAAN 8-mers |
| AACTTAAG | 0.0363 % of ANNNNAAN 8-mers |
| ATATAAAG | 0.0603 % of ANNNNAAN 8-mers |
| AATAAAAT | 0.164 % of ANNNNAAN 8-mers |
